From the supplement of paper PMC6555819

Tests used:
Assay in all cases: PBM binding z-score (relative to random genomic background probes); higher = stronger binding; sequences stand for … in GC…GCGATTGACAGCGTAGAATGAAGG
[1] = system: FXR:RXRa (NR concentration 270 nM, RXRa partner concentration 90 nM)
Outline: (§1)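 Regression normalization was applied to scanned fluorescence from custom Agilent 4×180K protein-binding microarrays. Before scanning, arrays were incubated 1 h with ligand-free nuclear receptor dimers, and binding was detected with antibodies against each partner (one per run). Binding z-scores use the random background probes as reference.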

[2] = system: LXRa:RXRa (NR concentration 270 nM, RXRa partner concentration 90 nM)
Outline: as §1

[3] = system: LXRa homodimer (NR concentration 270 nM)
Outline: as §1

[4] = system: LXRb:RXRa (NR concentration 270 nM, RXRa partner concentration 90 nM)
Outline: as §1

[5] = system: LXRb homodimer (NR concentration 270 nM)
Outline: as §1

[6] = system: PPARa:RXRa (NR concentration 270 nM, RXRa partner concentration 90 nM)
Outline: as §1

[7] = system: PPARg:RXRa (NR concentration 180 nM, RXRa partner concentration 90 nM)
Outline: as §1

[8] = system: PPARg:RXRa 270nM:90nM, anti-RXR (NR concentration 270 nM, RXRa partner concentration 90 nM)
Outline: as §1

[9] = system: PPARg:RXRa 30nM:10nM, anti-RXR (NR concentration 30 nM, RXRa partner concentration 10 nM)
Outline: as §1

[10] = system: PPARg:RXRa 90nM:30nM, anti-RXR (NR concentration 90 nM, RXRa partner concentration 30 nM)
Outline: as §1

[11] = system: PPARg:RXRa DBDmut IVT, anti-RXR (DBD mutation: RXRa K156A/R161A, NR concentration 270 nM, RXRa partner concentration 90 nM)
Outline: as §1

[12] = system: PPARg:RXRa IVT, anti-PPARg (NR concentration 270 nM, RXRa partner concentration 90 nM)
Outline: as §1

[13] = system: PPARg DBDmut:RXRa IVT, anti-PPARg (DBD mutation: PPARg1 K132A/R137A, NR concentration 270 nM, RXRa partner concentration 90 nM)
Outline: as §1

[14] = system: PPARg DBDmut IVT, anti-PPARg (DBD mutation: PPARg1 K132A/R137A, NR concentration 270 nM)
Outline: as §1

[15] = system: PPARg homodimer (NR concentration 180 nM)
Outline: as §1

[16] = system: PXR:RXRa (NR concentration 270 nM, RXRa partner concentration 90 nM)
Outline: as §1

[17] = system: PXR homodimer (NR concentration 270 nM)
Outline: as §1

[18] = system: RARa:RXR (NR concentration 270 nM, RXRa partner concentration 90 nM)
Outline: as §1

[19] = system: RARa homodimer (NR concentration 270 nM)
Outline: as §1

[20] = system: RARb:RXRa (NR concentration 270 nM, RXRa partner concentration 90 nM)
Outline: as §1

Sequence	PBM binding z-score [1]	PBM binding z-score [2]	PBM binding z-score [3]	PBM binding z-score [4]	PBM binding z-score [5]	PBM binding z-score [6]	PBM binding z-score [7]	PBM binding z-score [8]	PBM binding z-score [9]	PBM binding z-score [10]	PBM binding z-score [11]	PBM binding z-score [12]	PBM binding z-score [13]	PBM binding z-score [14]	PBM binding z-score [15]	PBM binding z-score [16]	PBM binding z-score [17]	PBM binding z-score [18]	PBM binding z-score [19]	PBM binding z-score [20]
TCTGCTAGGCCAGTTGGTCAGCTAACGAGCTGCC	-3.09	-0.955	-1.26	-1.27	-0.666	-0.606	-1.07	0.229	0.768	0.446	0.789	0.538	-0.123	-0.684	-2.67	-0.743	-1.82	-0.933	-1.48	0.442
AATACAGGGACACTAGGCCAGAGTAGGTACGAAT	-0.211	-0.375	-0.0605	-0.483	-0.0261	-0.00279	0.846	0.394	0.113	0.294	0.603	1.52	0.579	0.0521	-0.62	-0.635	0.0323	-0.555	-0.036	0.688
ACTATTAGTTGGCTTAGGGCAACCGATACGACGC	0.0688	-0.0139	0.0233	-0.136	0.573	-0.171	0.739	-0.00108	0.0765	0.0615	0.277	0.0103	0.854	1.29	0.354	-0.139	0.29	0.151	0.786	0.506
